Structures are written as SMILES. Active and inactive are the calls of the source.

A short description of assay [1]: A549 cell viability effects, profiling panel, calcein-AM fluorescence, 48 h, basal (AID 1162). Conditions: higher = more signal.
Assay [2] can be described thus: adipocyte viability effects, profiling panel, cell-based, 3T3-L1 adipocytes, calcein-AM fluorescence, 48 h, basal (AID 1163). Conditions: 3T3-L1 adipocytes viability, higher = more signal.
Assay [3] can be described thus: HepG2 cell viability effects, profiling panel, calcein-AM fluorescence, 48 h, basal (AID 1164). Conditions: higher = more signal.
The nature of assay [4]: MM1S cell viability effects, profiling panel, calcein-AM fluorescence, 48 h, basal (AID 1165).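 Note: viability of MM1S multiple myeloma cells under basal unstimulated conditions.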 The following applies: higher = more signal.
The nature of assay [5]: basal RPMI8226 viability, no added stimulus, profiling panel, cell-based, calcein-AM fluorescence, 48 h, PK04 Diversity Set (AID 1166).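 Note: cells grown under basal conditions without added stimulus.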 The following applies: RPMI8226 myeloma viability, higher = more signal.
Assay [6] is described as follows: basal HepG2 mitochondrial membrane potential changes, profiling panel, cell-based, JC-1 fluorescence, 24 h, 100 nL compound (AID 1167). Conditions: higher = more signal.
A short description of assay [7]: basal 3T3-L1 adipocyte mitochondrial potential changes, profiling panel, cell-based, JC-1 fluorescence, 3T3-L1 adipocytes, 24 h, 100 nL compound (AID 1168). Conditions: JC-1 mitochondrial fluorescence, higher = more signal, called active from +8 up or from −8 down.
Assay [8] in a line: basal RPMI8226 mitochondrial membrane potential changes, profiling panel, cell-based, JC-1 fluorescence, 24 h, 100 nL compound (AID 1169). The following applies: RPMI8226 myeloma, JC-1 mitochondrial potential fluorescence, higher = more signal.
A short description of assay [9]: basal MM1S mitochondrial membrane potential changes, profiling panel, cell-based, JC-1 fluorescence, 24 h, 100 nL compound (AID 1170). Conditions: higher = more signal.
A short description of assay [10]: A549 lung cancer cell viability effects, profiling panel, resazurin fluorescence, 24 h, PK04 Diversity Set (AID 1171). The following applies: higher = more signal, called active from +8 up or from −8 down. A general note: Alamar Blue is a resazurin reagent that responds to reducing activity.
Note: test concentration not given here.

Consider `CC(C)C[C@@H]1NC(=O)[C@@H]2C[C@H](C(=O)NCCCCCC[N+](C)(C)C)[C@H](c3cccc(OCCO)c3)N2C1=O`, for which the z-score in assay [1] was -0.895; in assay [2], 0.137; in assay [3], -1.16; in [4], -0.131; in [5], -0.585; in [6] it was -1.48. The z-score in assay [7] is 0.229 (inactive); in assay [8] it was 0.108; in [9], 0.0386; in [10], -0.483 (inactive).
Regarding `CC(=O)NCCCC[C@@H]1NC(=O)[C@H]2C[C@@H](C(=O)NCCCCCNC(=O)CS)[C@@H](c3cccc(OCCO)c3)N2C1=O`, the z-score is -0.227 in [1]; -0.146 in assay [2]; 0.0877 in [3]; 0.0637 in [4]; -0.433 in assay [5]; 1.09 in [6]. Further, the z-score was -0.286 (inactive) in [7], -0.428 in [8], 0.0573 in assay [9] and -0.496 (inactive) in [10].
`CCCC=C(CCC)[C@@H](NC(=O)CCc1ccccc1)c1ccc(C(F)(F)F)cc1`: the z-score in assay [1] was -0.894; in [2] it was -0.265; in assay [3] it was -0.481; in [4], -1.2; in assay [5] it was -2.01; in assay [6], 2.18. Also, the z-score in assay [7] is -0.933 (inactive); in assay [8], -0.0403; in assay [9] it was -0.774; in [10], 0.569 (inactive).
For the molecule `C=CCNC(=O)[C@@H]1[C@H]2C(=O)O[C@H](c3ccccc3)[C@H](c3ccccc3)N2[C@H](c2ccc(O)cc2)[C@@]12C(=O)N(C(=O)OCCOC)c1ccc(C#CCCO)cc12`, the z-score is 2.21 in assay [1]; 1.14 in [2]; 0.723 in assay [3]; -0.824 in [4]; 0.262 in [5]; -0.707 in assay [6]. The z-score is 0.152 (inactive) in assay [7], -0.15 in [8], -0.839 in assay [9] and 0.292 (inactive) in [10].
For `[N-]=[N+]=NCc1ccccc1[C@@H]1OC(c2ccc(OCCCO)cc2)=N[C@]1(Cc1ccccc1N=[N+]=[N-])C(=O)N1CCCCC1`, the z-score in assay [1] was -0.135; in [2] it was -0.843; in [3], 0.461; in [4], -2.31; in assay [5], -3.75; in [6], 0.913. Further, the z-score in assay [7] is -0.922 (inactive); in assay [8] it was -1.19; in assay [9] it was -2.04; in assay [10], -0.484 (inactive).
In the case of `Cc1cccc([C@H]2C[C@H]3C(Br)=C[C@@H]2C(=O)[C@]32CO2)c1`, the z-score is -0.798 in [1]; 0.0171 in assay [2]; -1.24 in [3]; -3.14 in assay [4]; -2.72 in [5]; -0.565 in assay [6]. Further, the z-score in assay [7] is 0.404 (inactive); in assay [8] it was -0.837; in assay [9] it was -0.262; in [10], -0.581 (inactive).
Turning to `C=C(/C(=C/C[C@@H](OC(C)=O)c1ccc(CO)o1)c1cc(C(=O)OC)ccc1OC)C(C)C`, the z-score is 1.62 in assay [1]; -0.634 in assay [2]; 0.377 in assay [3]; -0.998 in assay [4]; 0.0028 in assay [5]; -0.241 in assay [6]. In addition, the z-score was -0.298 (inactive) in assay [7], -0.544 in assay [8], -1.2 in assay [9] and -0.0571 (inactive) in assay [10].
As to `CC(C)OC(=O)CC(=O)CC(O)c1ccc([N+](=O)[O-])cc1` (stereo not given), the z-score was 1.78 in assay [1]; -0.228 in assay [2]; 0.714 in assay [3]; 0.772 in assay [4]; 0.159 in assay [5]; 0.775 in assay [6]. Also, the z-score in [7] was 0.377 (inactive); in [8], -0.121; in assay [9] it was -0.359; in assay [10], -0.741 (inactive).
`COCCOC(=O)N1C(=O)[C@@]2(c3ccccc31)[C@H](c1ccccc1OCCO)N1[C@H](c3ccccc3)[C@H](c3ccccc3)OC(=O)[C@H]1[C@@H]2C(=O)N1CCCCCCC1`: the z-score in assay [1] is -0.785; in assay [2], 1; in assay [3] it was 0.104; in [4], -2.51; in assay [5], -1.75; in [6], 0.179. The z-score in assay [7] was -0.256 (inactive); in [8] it was -0.641; in [9], -1.07; in assay [10] it was -0.585 (inactive).
With `COCCOC(=O)N1C(=O)[C@@]2(c3cc(C#CC4(O)CCCCCC4)ccc31)[C@H](c1ccc(OCCO)cc1)N1[C@H](c3ccccc3)[C@H](c3ccccc3)OC(=O)[C@H]1[C@@H]2C(=O)Nc1nc2ccccc2s1`, the z-score is 0.0809 in assay [1]; 0.676 in [2]; 0.499 in [3]; -2.09 in [4]; -2.15 in assay [5]; -3.31 in assay [6]. Moreover, the z-score in [7] is 1.1 (inactive); in assay [8] it was -1.07; in assay [9], -1.46; in assay [10], 0.813 (inactive).
In the case of `CO[C@H]1O[C@H](CO)[C@@H](OC(=O)c2ccc(Br)cc2)[C@@H]2OC(=O)[C@H](Cc3ccccc3)C/C=C/C[C@@H](Cc3ccccc3)C(=O)O[C@@H]12`, the z-score is 1.77 in assay [1]; 0.863 in assay [2]; 0.857 in assay [3]; -0.389 in assay [4]; 0.0226 in assay [5]; -0.0867 in [6]. Moreover, the z-score in [7] was -1.37 (inactive); in assay [8] it was 0.796; in assay [9], -0.823; in [10], -1 (inactive).
Take `CC(C)(C)OC(=O)CC[C@]1(C(=O)N2CCCCC2)COC(c2ccc(OCCCO)cc2)=N1`: the z-score in [1] was -0.34; in [2] it was 0.162; in assay [3] it was -0.614; in [4], -0.0601; in assay [5] it was -0.225; in assay [6], -0.696. The z-score is -0.378 (inactive) in assay [7], -0.492 in [8], -0.978 in [9] and 2.58 (inactive) in [10].
`O=C1N[C@@H](Cc2ccccc2)C(=O)N2[C@@H]1C[C@@H](C(=O)O)[C@H]2c1ccc(O)cc1`: the z-score was -0.178 in assay [1]; 0.699 in assay [2]; -0.361 in assay [3]; -3.36 in [4]; 0.293 in assay [5]; 0.873 in assay [6]. The z-score is 0.649 (inactive) in [7], 0.201 in assay [8], -0.75 in assay [9] and -0.182 (inactive) in assay [10].
As for `COc1cc(NN2C(C(O)C3CCCCC3)C=CC3C(=O)N(C)C(=O)C32)cc(OC)c1OC` (stereo not given), the z-score in assay [1] was -0.536; in assay [2], -0.0026; in assay [3] it was -0.848; in assay [4], -0.197; in assay [5] it was 0.436; in [6], -0.326. Moreover, the z-score is -0.657 (inactive) in [7], 0.316 in assay [8], 0.144 in [9] and -0.825 (inactive) in assay [10].

(Values after PubChem BioAssay.)
